# Experimental data: PubChem BioAssay (NCI)
# This is part of a sample that, as a whole, favours compounds with a hit. Of some 79,000 tested, about 15% had one in any assay. A number with no mark means an inactive call. The source made the active and inactive calls. Cut-off read from the data, not from the text of the source: active = growth inhibition above about 70%; inactive = the rest.
# Assay: NCI Yeast Anticancer Drug Screen. Data for the mec2-1 strain (AID 157)
# Settings: S. cerevisiae mec2-1 strain, stronger effect = higher value; at 50.0 µM unless noted
# Method in brief: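 Vehicle-treated cultures served as reference for growth inhibition of compound-exposed mec2-1 yeast.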
row,SMILES,growth inhibition
1,O=C(OCC1OCOC2C(COC(=O)c3ccccc3)OCOC12)c1ccccc1 (stereo not given),4.35%
2,CCOC(=O)/N=N/C(C)(C)OC(C)=O,9.25%
3,CC(=O)CC(C[N+](=O)[O-])c1ccccc1 (stereo not given),-0.8%
4,O=c1cc(-c2ccccc2)[nH]c2c(F)ccc(F)c12,-46.5%
5,CCCN(CCC)C(=O)c1ccccc1C,-2%
6,OCC(O)COc1ccc(F)cc1 (stereo not given),-16.2%
7,CN(C)CCC(C#N)c1ccccc1 (stereo not given),-15.6%
8,COc1cc(/C=C/C(=O)O)ccc1O,-17.1%
9,COC(=O)c1c(C)nc(C)c(N=O)c1-c1ccccc1C(F)(F)F,5.5%
10,Cc1c2ccccc2nc(CS(C)(=O)=O)[n+]1[O-],-1.8%
11,O=P1(NC23CC4CC(CC(C4)C2)C3)OC(CCl)=NC1c1ccc(C2N=C(CCl)OP2(=O)NC23CC4CC(CC(C4)C2)C3)cc1 (stereo not given),-32.7%
12,CN(C)C(=O)NCCN(CCNC(=O)N(C)C)C(=O)N(C)C,13.2%
13,CCOC(=O)C(=O)C(NC(=O)Cc1ccccc1)C(=O)OCC (stereo not given),-8.55%
14,CN(/C(=N/C(=S)NCc1ccccc1)SCc1ccccc1)c1ccccc1,29.6%
15,CC1Sc2ccccc2-c2[nH]c3ccccc3c21 (stereo not given),49%
16,Cc1nc(-c2ccc(N=Cc3ccc(N4CCC5(CCCCC5)CC4)cc3)cc2)cs1,-2.05%
17,Cc1cc(=O)c2c(o1)C(=O)c1occc1C2=O,-34.5%
18,COC1CCC2C3CCC(C3)C12 (stereo not given),-2%
19,O=C(c1ccc(Cl)cc1)c1ccccc1C(=O)c1ccc(Cl)cc1,-12.1%
20,CCOC(=S)SCC(=O)CSC(=S)OCC,12.1%

row,SMILES,growth inhibition
1,CCCCN(CCCC)C(=O)c1cccc(C)c1,8.1%
2,CCC(O)C(C)(C)[N+](=O)[O-] (stereo not given),-3.25%
3,COc1c2c(cc3c1C(CCCc1ccccc1)N(C)CC3)OCO2 (stereo not given),7.6%
4,CCCCNC(=O)/C(=C\c1ccc(OC)c(OC)c1)NC(=O)c1ccccc1,-55.3%
5,NC(=O)Nc1nc2ccccc2[nH]1,-21.6%
6,COC(=O)c1c(C)ccc(C)c1Nc1cc(C)ccc1C,-18%
7,CCOC(=O)c1cnc2sc3ccc4ccccc4c3n2c1=O,23.4%
8,O=C1c2ccccc2C(=O)N1CCCCCCS(=O)(=O)Cl,10.9%
9,CCS(=O)(=O)/C=C/c1cccs1,-7.95%
10,O=C(N/N=C(\c1nc2ccc(Cl)cc2[nH]c1=O)C(O)c1ccccc1Cl)c1ccncc1 (stereo not given),20%
11,CCCC(=O)NC1CCCCC1,8.05%
12,CCCCCP(=O)(O)O.[Cu+2],-39.6%
13,C=C1CC2(OC1=O)c1ccccc1C=Cc1ccccc12,13.4%
14,c1ccc(CN2CCOC2)cc1,5.85%
15,CCOC1=Nc2ccccc2C1(C)CCO (stereo not given),-13.2%
16,CC1NC(=O)OC12CCCCC2 (stereo not given),-3.55%
17,CCCOC(=O)C1C(=O)CC(c2ccccc2)C1c1ccccc1 (stereo not given),-2.05%
18,COc1ccc(-c2oc(=O)c3ccccc3c2-c2ccccc2)cc1,4.65%
19,C=C1CCCC(C)(C)[C@@H]1CC/C(C)=C/Cn1c2cccc(=O)c-2nc2ccccc21,6.75%
20,C[C@H](CCC1=NCCN1)[C@H]1CC[C@H]2[C@@H]3CC[C@@H]4C[C@H](O)CC[C@]4(C)[C@H]3CC[C@]12C,92.8% (active)

# Assay: NCI Yeast Anticancer Drug Screen. Data for the sgs1 mgt1 strain (AID 161);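 note: 0% = growth of cultures given vehicle only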
# Settings: S. cerevisiae sgs1 mgt1 strain, stronger effect = higher value; at 50.0 µM unless noted
# Method in brief: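 Read-out: growth inhibition vs vehicle controls. Cells: mutant yeast strain deficient in DNA damage repair.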
row,SMILES,growth inhibition
1,O=C(OCC1OCOC2C(COC(=O)c3ccccc3)OCOC12)c1ccccc1 (stereo not given),8.05%
2,CCOC(=O)/N=N/C(C)(C)OC(C)=O,-8.1%
3,CC(=O)CC(C[N+](=O)[O-])c1ccccc1 (stereo not given),-4.65%
4,O=c1cc(-c2ccccc2)[nH]c2c(F)ccc(F)c12,-34.5%
5,CCCN(CCC)C(=O)c1ccccc1C,6.65%
6,OCC(O)COc1ccc(F)cc1 (stereo not given),-0.15%
7,CN(C)CCC(C#N)c1ccccc1 (stereo not given),-2.7%
8,COc1cc(/C=C/C(=O)O)ccc1O,16.1%
9,COC(=O)c1c(C)nc(C)c(N=O)c1-c1ccccc1C(F)(F)F,7.45%
10,Cc1c2ccccc2nc(CS(C)(=O)=O)[n+]1[O-],-4.75%
11,O=P1(NC23CC4CC(CC(C4)C2)C3)OC(CCl)=NC1c1ccc(C2N=C(CCl)OP2(=O)NC23CC4CC(CC(C4)C2)C3)cc1 (stereo not given),-34.3%
12,CN(C)C(=O)NCCN(CCNC(=O)N(C)C)C(=O)N(C)C,-0.9%
13,CCOC(=O)C(=O)C(NC(=O)Cc1ccccc1)C(=O)OCC (stereo not given),1.85%
14,CN(/C(=N/C(=S)NCc1ccccc1)SCc1ccccc1)c1ccccc1,35.6%
15,CC1Sc2ccccc2-c2[nH]c3ccccc3c21 (stereo not given),16%
16,Cc1nc(-c2ccc(N=Cc3ccc(N4CCC5(CCCCC5)CC4)cc3)cc2)cs1,15.7%
17,Cc1cc(=O)c2c(o1)C(=O)c1occc1C2=O,-3.9%
18,COC1CCC2C3CCC(C3)C12 (stereo not given),6.4%
19,O=C(c1ccc(Cl)cc1)c1ccccc1C(=O)c1ccc(Cl)cc1,6.6%
20,CCOC(=S)SCC(=O)CSC(=S)OCC,21.7%

row,SMILES,growth inhibition
1,CCCCN(CCCC)C(=O)c1cccc(C)c1,4.1%
2,CCC(O)C(C)(C)[N+](=O)[O-] (stereo not given),-2.6%
3,COc1c2c(cc3c1C(CCCc1ccccc1)N(C)CC3)OCO2 (stereo not given),30.7%
4,CCCCNC(=O)/C(=C\c1ccc(OC)c(OC)c1)NC(=O)c1ccccc1,-34.4%
5,NC(=O)Nc1nc2ccccc2[nH]1,-11.7%
6,COC(=O)c1c(C)ccc(C)c1Nc1cc(C)ccc1C,-1.2%
7,CCOC(=O)c1cnc2sc3ccc4ccccc4c3n2c1=O,61%
8,O=C1c2ccccc2C(=O)N1CCCCCCS(=O)(=O)Cl,-2.75%
9,CCS(=O)(=O)/C=C/c1cccs1,-8.65%
10,O=C(N/N=C(\c1nc2ccc(Cl)cc2[nH]c1=O)C(O)c1ccccc1Cl)c1ccncc1 (stereo not given),8.7%
11,CCCC(=O)NC1CCCCC1,-26.9%
12,CCCCCP(=O)(O)O.[Cu+2],-9.9%
13,C=C1CC2(OC1=O)c1ccccc1C=Cc1ccccc12,55.1%
14,c1ccc(CN2CCOC2)cc1,-13.1%
15,CCOC1=Nc2ccccc2C1(C)CCO (stereo not given),-23.1%
16,CC1NC(=O)OC12CCCCC2 (stereo not given),-2.95%
17,CCCOC(=O)C1C(=O)CC(c2ccccc2)C1c1ccccc1 (stereo not given),1.3%
18,COc1ccc(-c2oc(=O)c3ccccc3c2-c2ccccc2)cc1,5.35%
19,C=C1CCCC(C)(C)[C@@H]1CC/C(C)=C/Cn1c2cccc(=O)c-2nc2ccccc21,2.15%
20,C[C@H](CCC1=NCCN1)[C@H]1CC[C@H]2[C@@H]3CC[C@@H]4C[C@H](O)CC[C@]4(C)[C@H]3CC[C@]12C,91.2% (active)
